# Experimental data as given in PubChem BioAssay.
# Where “and” joins values, the source holds several entries; their conditions need not be identical. Identical values can stand only once. Inconclusive results are not listed. Calls of active or inactive are those of the source.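 How the source made its calls, unless noted: active means normalized viability below 100% at a tested concentration; inactive means the rest.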
# Legend:
# [1] = viability loss in pontine glioma line – cell-based, SU-DIPG-XXV, MIPE5.0, CellTiter-Glo, qHTS, dose response (AID 1347065; cut-off not given, nearly all actives have AC50 up to about 26 µM;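 further: cells exposed to compound for 48 hours before ATP readout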); settings: CellTiter-Glo ATP luminescence
# [2] = JHH-DIPG-1 glioma cell viability, MIPE5.0 library, CellTiter-Glo luminescence, qHTS (AID 1347067; cut-off not given, nearly all actives have AC50 up to about 26 µM;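 further: cells exposed to compound for 48 hours before readout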); settings: JHH-DIPG-1 glioma viability, CellTiter-Glo ATP luminescence
# [3] = growth inhibition of DIPG cells – cell-based, MIPE5.0 library, qHTS (AID 1347068; cut-off not given, nearly all actives have IC50 up to about 30 µM); settings: SU-DIPG-XXV viability
# [4] = viability loss with induced miR-34 in A549 – imaging, A549 dox-inducible miR-34, nuclei and caspase counts, primary screen (AID 1347080;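 active means compounds whose cell count with miR-34 switched on is under 0.7 times the count with it off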); settings: A549 miR-34 inducible, Hoechst nuclei count, 48 h
# [5] = blockers of cellular phospholipid synthesis – cell-based, LOPAC library, screen 4, primary screen (AID 1347384; call rule not given here); settings: animal cells, phospholipid biosynthesis inhibition screen; at 10 µM
# [6] = MELAS cybrid and Rieske KO viability enhancers – cell-based, MELAS cybrids, Rieske KO mouse fibroblasts, CellTiter-Glo, primary screen (AID 1508586;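 active means mean z-score across replicates of 1.96 or higher in either the MELAS or the Rieske mutant cell line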;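 further: z relative to plate mean and SD of compound and empty wells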); settings: low glucose
# [7] = growth inhibition of DIPG cells – cell-based, MIPE4.0 library, CellTiter-Glo luminescence, qHTS (AID 1347066; cut-off not given, nearly all actives have AC50 up to about 30 µM;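 further: cells exposed to compound for 48 hours before readout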); settings: SU-DIPG-VI viability, CellTiter-Glo ATP luminescence
# [8] = chitosan synthesis blockers in C. neoformans – flow cytometry, Cibacron Brilliant Red staining (AID 1347148; call rule not given here;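 further: compound exposure lasted three days at 37 degrees C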); settings: Cryptococcus neoformans chitosan, stronger effect = lower value; at 10 µM unless noted
# [9] = compounds altering HSF1 focus formation in cells – imaging, Selleck Cancer Library (AID 1347162; in the data active means plate-normalised HSF1 focus index below about 0.46); settings: human cells, HSF1 nuclear foci imaging, at 10 µM; SSMD: measured here: HSF1 foci SSMD mean; cell count: measured here: cell number; plate-normalised HSF1 focus index: stronger effect = lower value
# [10] = drug combination growth inhibition, ovarian cancer – cell-based, oncology-focused library, rucaparib conditional, profiling panel (AID 1508598); settings: patient-derived ovarian cancer cells, CellTiter-Glo viability, 144 h, stronger effect = lower value
# [11] = stronger effect = lower value, cell number ratio, induced over uninduced
# [12] = measured here: relative caspase fold change +Dox/-Dox
# [13] = measured here: total cells with miR-34 induction, stronger effect = lower value
# [14] = measured here: total cells without miR-34 induction
# [15] = MELAS cybrid survival, CellTiter-Glo 48 h, stronger effect = higher value
# [16] = Rieske KO mouse fibroblast survival, CellTiter-Glo 72 h
smiles,measurement,setting,value
CCCN(CCC)C(=O)C(CCC(=O)O)NC(=O)c1ccccc1 (centres undefined),outcome,[1],inactive
same,outcome,[2],inactive
same,outcome,[3],inactive
same,fold change,[4]; [11],1.06 (inactive) and 0.936 (inactive) and 0.845 (inactive)
same,fold change,[4]; [12],0.941 and 0.892 and 4.08
same,cell count,[4]; [13],10500 and 8340 and 11300
same,cell count,[4]; [14],9940 and 8900 and 13400
same,outcome,[5],inactive
same,z-score,[6]; [15],-1.04 (inactive)
same,z-score,[6]; [16],-0.386
CCN(CC)CCOc1ccc(/C(=C(\Cl)c2ccccc2)c2ccccc2)cc1,AC50,[1],13200 nM (active)
same,outcome,[7],inactive
same,outcome,[3],inactive
same,fold change,[4]; [11],0.868 (inactive)
same,fold change,[4]; [12],0.906
same,cell count,[4]; [13],10700
same,cell count,[4]; [14],12300
Nc1ncnc2c1ncn2[C@@H]1O[C@H](CO)[C@@H](O)[C@H]1O,outcome,[1],inactive
same,outcome,[7],inactive
same,outcome,[3],inactive
same,fold change,[4]; [11],0.803 (inactive)
same,fold change,[4]; [12],0.527
same,cell count,[4]; [13],10400
same,cell count,[4]; [14],12900
NS(=O)(=O)c1cc2c(cc1Cl)NC(C(Cl)Cl)NS2(=O)=O (centres undefined),outcome,[1],inactive
same,outcome,[7],inactive
same,outcome,[2],inactive
same,outcome,[3],inactive
same,z-score,[6]; [15],-0.307 (inactive) and 0.588 (inactive) and 0.372 (inactive)
same,z-score,[6]; [16],0.662 and 0.211 and -0.506
COC(=O)Nc1nc2ccc(C(=O)c3cccs3)cc2[nH]1,AC50,[1],118 nM (active)
same,AC50,[7],3720 nM (active)
same,fold fluorescence,[8],18.7 [at 165.9 µM] (inactive)
same,SSMD,[9],3.16
same,cell count,[9],6830
same,plate-normalised HSF1 focus index,[9],1.2 (inactive)
same,outcome,[5],inactive
same,z-score,[6]; [15],-0.757 (inactive) and 1.39 (inactive) and -3.68 (inactive)
same,z-score,[6]; [16],0.709 and -0.844 and -0.416
same,viability,"[10]; at 0.000305 µM, OCI-C5x cells, with rucaparib 10 µM, 100% = cells with rucaparib alone",120% (inactive)
same,viability,"[10]; at 0.000305 µM, OCI-C5x cells, without rucaparib",106% (inactive)
same,viability,"[10]; at 0.000305 µM, OCI-P5x cells, with rucaparib 20 µM, 100% = cells with rucaparib alone",89% (active)
same,viability,"[10]; at 0.000305 µM, OCI-P5x cells, without rucaparib",84.1% (active)
same,viability,"[10]; at 0.00122 µM, OCI-C5x cells, with rucaparib 10 µM, 100% = cells with rucaparib alone",116% (inactive)
same,viability,"[10]; at 0.00122 µM, OCI-C5x cells, without rucaparib",108% (inactive)
same,viability,"[10]; at 0.00122 µM, OCI-P5x cells, with rucaparib 20 µM, 100% = cells with rucaparib alone",88% (active)
same,viability,"[10]; at 0.00122 µM, OCI-P5x cells, without rucaparib",90.4% (active)
same,viability,"[10]; at 0.00488 µM, OCI-C5x cells, with rucaparib 10 µM, 100% = cells with rucaparib alone",112% (inactive)
same,viability,"[10]; at 0.00488 µM, OCI-C5x cells, without rucaparib",108% (inactive)
same,viability,"[10]; at 0.00488 µM, OCI-P5x cells, with rucaparib 20 µM, 100% = cells with rucaparib alone",87.3% (active)
same,viability,"[10]; at 0.00488 µM, OCI-P5x cells, without rucaparib",58% (active)
same,viability,"[10]; at 0.0195 µM, OCI-C5x cells, with rucaparib 10 µM, 100% = cells with rucaparib alone",96.1% (active)
same,viability,"[10]; at 0.0195 µM, OCI-C5x cells, without rucaparib",74% (active)
same,viability,"[10]; at 0.0195 µM, OCI-P5x cells, with rucaparib 20 µM, 100% = cells with rucaparib alone",68.5% (active)
same,viability,"[10]; at 0.0195 µM, OCI-P5x cells, without rucaparib",32.7% (active)
same,viability,"[10]; at 0.0781 µM, OCI-C5x cells, with rucaparib 10 µM, 100% = cells with rucaparib alone",71.2% (active)
same,viability,"[10]; at 0.0781 µM, OCI-C5x cells, without rucaparib",69.2% (active)
same,viability,"[10]; at 0.0781 µM, OCI-P5x cells, with rucaparib 20 µM, 100% = cells with rucaparib alone",62.5% (active)
same,viability,"[10]; at 0.0781 µM, OCI-P5x cells, without rucaparib",35.1% (active)
same,viability,"[10]; at 0.313 µM, OCI-C5x cells, with rucaparib 10 µM, 100% = cells with rucaparib alone",89% (active)
same,viability,"[10]; at 0.313 µM, OCI-C5x cells, without rucaparib",97.5% (active)
same,viability,"[10]; at 0.313 µM, OCI-P5x cells, with rucaparib 20 µM, 100% = cells with rucaparib alone",77.5% (active)
same,viability,"[10]; at 0.313 µM, OCI-P5x cells, without rucaparib",52.1% (active)
same,viability,"[10]; at 1.25 µM, OCI-C5x cells, with rucaparib 10 µM, 100% = cells with rucaparib alone",56.8% (active)
same,viability,"[10]; at 1.25 µM, OCI-C5x cells, without rucaparib",60.1% (active)
same,viability,"[10]; at 1.25 µM, OCI-P5x cells, with rucaparib 20 µM, 100% = cells with rucaparib alone",67.3% (active)
same,viability,"[10]; at 1.25 µM, OCI-P5x cells, without rucaparib",48% (active)
same,viability,"[10]; at 5 µM, OCI-C5x cells, with rucaparib 10 µM, 100% = cells with rucaparib alone",55.3% (active)
same,viability,"[10]; at 5 µM, OCI-C5x cells, without rucaparib",38.7% (active)
same,viability,"[10]; at 5 µM, OCI-P5x cells, with rucaparib 20 µM, 100% = cells with rucaparib alone",52.5% (active)
same,viability,"[10]; at 5 µM, OCI-P5x cells, without rucaparib",14.7% (active)
CC(C)[C@H](N)C(=O)OCCOCn1cnc2c(=O)[nH]c(N)nc21,outcome,[1],inactive
same,outcome,[2],inactive
same,outcome,[3],inactive
same,fold change,[4]; [11],0.847 (inactive)
same,fold change,[4]; [12],1.65
same,cell count,[4]; [13],9730
same,cell count,[4]; [14],11500
same,z-score,[6]; [15],0.38 (inactive) and 0.156 (inactive)
same,z-score,[6]; [16],0.16 and -0.416
O=P(O)(O)C(O)(Cc1cccnc1)P(=O)(O)O,outcome,[7],inactive
same,outcome,[2],inactive
same,outcome,[3],inactive
same,fold change,[4]; [11],0.901 (inactive) and 0.801 (inactive)
same,fold change,[4]; [12],4.65 and 1.35
same,cell count,[4]; [13],12400 and 8410
same,cell count,[4]; [14],13700 and 10500
same,z-score,[6]; [15],0.589 (inactive) and -0.187 (inactive)
same,z-score,[6]; [16],0.376 and -0.746
C#C[C@]1(O)CC[C@H]2[C@@H]3[C@H](C)CC4=C(CCC(=O)C4)[C@H]3CC[C@@]21C,outcome,[1],inactive
same,outcome,[3],inactive
same,fold change,[4]; [11],0.908 (inactive) and 0.883 (inactive)
same,fold change,[4]; [12],0.948 and 1.2
same,cell count,[4]; [13],5910 and 8230
same,cell count,[4]; [14],6510 and 9320
same,z-score,[6]; [15],0.727 (inactive) and 0.175 (inactive)
same,z-score,[6]; [16],0.291 and -0.0373
NCCCCCC(=O)O,outcome,[1],inactive
same,outcome,[2],inactive
same,outcome,[3],inactive
same,outcome,[5],inactive
same,z-score,[6]; [15],-0.274 (inactive) and -0.333 (inactive)
same,z-score,[6]; [16],-0.165 and -1.21
CCCCc1ccc2nc(NC(=O)OC)[nH]c2c1,AC50,[1],118 nM (active)
same,AC50,[2],332 nM (active)
same,fold change,[4]; [11],1.15 (inactive)
same,fold change,[4]; [12],0.509
same,cell count,[4]; [13],1770
same,cell count,[4]; [14],1530
same,z-score,[6]; [15],-2.16 (inactive)
same,z-score,[6]; [16],0.696
CCOC(=O)[C@H](CCc1ccccc1)N[C@@H](C)C(=O)N1[C@H](C(=O)O)C[C@@H]2CCC[C@@H]21,AC50,[7],16600 nM (active)
same,outcome,[2],inactive
same,outcome,[3],inactive
same,fold change,[4]; [11],0.911 (inactive) and 0.827 (inactive) and 0.868 (inactive)
same,fold change,[4]; [12],1.49 and 3.09 and 1.08
same,cell count,[4]; [13],9860 and 10700 and 9970
same,cell count,[4]; [14],10800 and 13000 and 11500
same,z-score,[6]; [15],-0.258 (inactive) and 0.537
same,z-score,[6]; [16],-0.11 and 2.28
CNC[C@H](O)c1ccc(O)c(O)c1,outcome,[7],inactive
same,outcome,[2],inactive
same,outcome,[3],inactive
same,fold change,[4]; [11],0.963 (inactive)
same,fold change,[4]; [12],1.01
same,cell count,[4]; [13],10100
same,cell count,[4]; [14],10500
same,outcome,[5],inactive
CC1=C(C(=O)O)N2C(=O)[C@@H](NC(=O)[C@H](N)C3=CCC=CC3)[C@H]2SC1,outcome,[7],inactive
